Each structure is given as a SMILES string. Hit rate of the full screen: of about 330,000 compounds, about 7,300 (2.2%) were called active. Shown is part of a subset that was picked to be rich in actives. A number with no mark means an inactive call.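 The calls were made as follows: active = inhibition of at least 40%; inactive = the rest.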

For orientation: inhibition means the relative decrease from the control value, in per cent.

A short description of the experiment: growth inhibition of tim10-1 ts yeast – luminescence, uHTS, primary screen (AID 463190).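 Also: mutant grown at 25 °C; 0% = DMSO wells with yeast and 100% = wells holding no yeast.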 Conditions: S. cerevisiae tim10-1 ts strain growth, BacTiter-Glo, 24 h; at 20 µM; hits give high values.
For the molecule `COc1cc2c(cc1OC)C(C(=O)Nc1cc(C)c(OC)c(C)c1)CC(=O)N2` (stereo unspecified), the inhibition is -5.96%. In the case of `Cc1cnc(C(=O)Oc2cccc(Cl)c2Cl)cn1`, the inhibition was -10.1%. To `COCCNc1nc(-n2nc(C)cc2C)nc2sc3c(c12)CCCC3` belongs 30.3%; to `O=C(/C(=C/c1cccc(Cl)c1)c1nc2ccccc2[nH]1)c1ccccc1`, 43.5% (active); to `COc1cc(C(=O)OCC(=O)NC(C)CCc2ccccc2)cc(OC)c1OC` (stereo unspecified), 13.5%. With `Nn1c(SCC(=O)NC2CCCC2)nnc1-c1ccccc1F` the figure was -11.7%; with `N#Cc1ccc(CSc2nnc3ccccn23)cc1`, 21.5%. To `O=C(N/N=C/c1cccc(OCc2ccccc2)c1)c1ccc(Br)o1` belongs 27.9%.

With `O=S(=O)(/C=C/c1ccccc1)N1CCNCC1`, the inhibition is 7.28%.

As for `COc1ccc(N2CCN(C(=O)/C(C#N)=C/c3ccccc3)CC2)cc1`, the inhibition is 18.8%. In the case of `COc1ccc(/C(N)=N/OC(=O)Oc2ccccc2)cc1`, the inhibition was 5.03%. Turning to `COc1ccccc1-n1ccnc(SCC(=O)NC2CCCCC2)c1=O`, the inhibition was 43.2% (active).

Take `COc1ccc(NC(=O)c2sc(N3CCOCC3)nc2-c2ccccc2)c(OC)c1`: the inhibition is 33.9%. In the case of `Cc1ccc2nc(NCCCNC(=O)c3cnccn3)c(C#N)cc2c1`, the inhibition is 8.4%. As to `Cc1ccc(NC(=O)CSc2cccc3cccnc23)c(C)c1`, the inhibition is 25.4%. To `Cc1ccc2nc(-c3ccc(Br)cc3)cn2c1` belongs -3.32%; to `Cc1ccccc1OCC(=O)Nc1ccc(S(=O)(=O)N2CCOCC2)cc1`, 37.4%; to `O=C(N/N=C1\CCSC1)c1cc(Cl)ccc1O`, -11.5%. To `CNC[C@@H]1Oc2c(NS(C)(=O)=O)cccc2C(=O)N([C@@H](C)CO)C[C@H]1C` belongs -4.12%; to `C=CS(=O)c1sc(Cl)c(N2CCOCC2)c1[N+](=O)[O-]` (stereo unspecified), 79.3% (active). With `O=C1c2cccc(OCC(=O)N3N=C(c4cccs4)CC3c3ccc(F)cc3)c2CCN1Cc1ccccc1` (stereo unspecified) the figure was 19.6%; with `Fc1ccccc1/C=C1\CCCC2=C1Nc1ncnn1C2c1ccccc1F` (stereo unspecified), 40.1% (active).

As for `O=C(O)C1CCN(c2ccc([N+](=O)[O-])cc2[N+](=O)[O-])CC1`, the inhibition is 4.89%. Regarding `CCC(=O)N1CCc2cc(S(=O)(=O)NC(C(=O)N3CCc4ccccc4C3)C(C)C)ccc21` (stereo unspecified), the inhibition is 40.2% (active). To `O=C1N=C2SCCN2/C1=C\c1c(Cl)cccc1Cl` belongs -18.2%; to `Cc1ccc(C(=O)NNC(=O)CSc2nnc3ccccn23)cc1`, 4.3%; to `Nc1nc(-c2ccccc2)cc(-c2ccccc2)n1`, 41.6% (active). With `O=C(Nc1cc(-c2nn(CC(=O)N3CCCCC3)c(=O)c3ccccc23)ccc1N1CCOCC1)c1ccc(Cl)cc1` the figure was 5.87%; with `C/C=C/c1ccc(OCCCCN2CCC(C)CC2)c(OC)c1`, 15.8%; with `COc1ccc(C2Nc3ccccc3C(=O)N2c2ccc(Cl)cc2)cc1Cn1cc([N+](=O)[O-])cn1` (stereo unspecified), 28%. With `CCOC(=O)c1nnn(-c2nonc2-n2cccc2)c1CN1CCC(C(=O)OCC)CC1` the figure was 31.9%; with `O=C(Nc1cccc(Cl)c1)c1cc(S(=O)(=O)N2CCCCC2)c[nH]1`, -3.59%.

As to `COC(=O)c1c(NC(=O)COc2ccc(Cl)cc2Cl)sc2c1CC(C)(C)NC2(C)C`, the inhibition is 43.6% (active). As for `Cc1ccc(NC(=O)CN2CCC3(O)CCCCC3C2c2ccc3c(c2)OCO3)c(C)c1` (stereo unspecified), the inhibition is 45.2% (active). To `COC(=O)c1cc(NC(=O)c2nn(C)c(=O)c3ccccc23)cc(C(=O)OC)c1` belongs 13.9%.

With `O=C(COc1ccccc1)Nc1ccc(F)cc1`, the inhibition was 12.1%.

In the case of `Cc1c(C(=O)Nc2cccc(Cl)c2)cn2c(nc3ccccc32)c1C#N`, the inhibition is 10.2%.

With `C/C(=N\Nc1nc(N2CCOCC2)nc(N2CCOCC2)n1)c1ccc([N+](=O)[O-])cc1`, the inhibition is 14%. With `CC1=C(C(=O)OCc2ccccc2)C(c2ccco2)n2ncnc2N1` (stereo unspecified) the figure was 20.9%; with `CC(=NCc1ccc2c(c1)OCO2)C1=C(O)c2ccccc2C1=O`, 61.2% (active); with `CCn1c(Cc2ccccc2)nnc1SCc1nc2ccccc2c(=O)[nH]1`, 8.33%. With `CCN1/C(=C\c2ccc3ccccc3[n+]2CC)Sc2cc(C)ccc21` the figure was 65.2% (active). Take `Cc1ccc(Cl)c(NC(=O)CN2CCN(C=O)CC2)c1`: the inhibition is -10.1%. To `Cc1ccc(C)c(CN2CCC(CNC(=O)Nc3ccc(C)c(F)c3)CC2)c1` belongs 30.5%; to `COc1ccc(C(=O)Nc2ccccc2C(=O)N/N=C/c2ccc(O)c(OC)c2)cc1`, 97% (active); to `O=C(OCC(=O)N1CCCC1=O)c1cc(S(=O)(=O)N2CCOCC2)ccc1Cl`, -17.2%. Regarding `Cc1ccccc1NC(=O)NCC1CCN(Cc2cccc(Cl)c2)CC1`, the inhibition is 4.31%. To `Cn1c2ccccc2c2c(C(=O)N3CCN(c4ccc(F)cc4)CC3)cn(C3CCCC3)c(=O)c21` belongs 36.7%; to `Cc1ccc(NS(=O)(=O)c2ccc(C(=O)NCCCN3CCOCC3)cc2)cc1`, -36%; to `Cc1csc(NC(=O)C2=COCCO2)n1`, 6.44%. To `CCOC(=O)Cc1csc(NC(=O)COc2ccc3c(C)cc(=O)oc3c2)n1` belongs 11.9%; to `COC(=O)c1cccc(N(C(=O)c2ccco2)C(C(=O)NC2CCCC2)c2ccco2)c1` (stereo unspecified), 3.43%. To `Clc1ccc(Nc2ccc3ccccc3n2)cc1` belongs 54.1% (active); to `CCc1nc(C)cn1S(=O)(=O)c1cc(OC)c(C)cc1C`, 14.4%.

Take `COc1ccccc1C(=O)NCC(=O)OCC(=O)NNC(=O)c1ccc(Br)cc1`: the inhibition is -10.1%. As for `COc1ccc(N(CC(=O)N/N=C/c2cccs2)S(=O)(=O)c2ccc(OC)c(OC)c2)cc1`, the inhibition is 11.7%. With `CCOc1cc(C)ccc1OCc1nnc(SCC(=O)Nc2cccc(C(=O)O)c2)n1-c1ccccc1` the figure was 4.93%. For `O=C(CSc1ccc(-c2ccc(Br)cc2)nn1)NCC1CCCO1` (stereo unspecified), the inhibition is 17.5%. As for `Cc1cc(C)n(-c2nc(SCC(=O)N3CCCC3)c3c4c(sc3n2)CCCC4)n1`, the inhibition is 52.2% (active).

Take `CN(CC(=O)NCCc1ccc(S(N)(=O)=O)cc1)CC(=O)Nc1ccc(F)c(F)c1F`: the inhibition was 0.849%. To `O=C1c2ccccc2C(=O)c2c1cccc2N1CCN(Cc2ccccc2)CC1` belongs 49.4% (active); to `CC(=O)Nc1ccc(C(=O)/C=C/c2ccc[nH]2)cc1`, -13.3%.

As to `O=C(Nc1cccc(O)c1)c1ccc(C(=O)c2ccccc2)o1`, the inhibition was 6.57%. In the case of `COc1ccc(CNC(=O)CCn2cccc2)cc1`, the inhibition is 9.29%. On to `O=C(CSc1ncn[nH]1)Nc1ccc(Br)cc1Br`, for which the inhibition was -12.6%. To `COc1cc(/C=C2/C(=O)ON=C2C)ccc1OCc1cccc(F)c1` belongs 9.41%; to `Cc1nc(-c2ccc(Cl)cc2)sc1C(=O)CBr`, 50.9% (active). With `CCN(CCn1cccn1)Cc1cn[nH]c1-c1ccc(OC)cc1F` the figure was 6.84%; with `CCOc1ccc(-n2c(SC(C)C(=O)OC)nc3c(c2=O)SCC3)cc1` (stereo unspecified), 10.7%. With `CCc1ccc(CN(C)C(C)C(=O)Nc2ccc(S(=O)(=O)N3CCCC3)cc2)cc1` (stereo unspecified) the figure was 24.9%; with `O=C(COC(=O)C1CC2C=CC1C2)Nc1ccccc1` (stereo unspecified), 13.3%; with `Nc1ccc(-c2nnc(-c3ccc(-c4ccccc4)cc3)o2)cc1`, 45.9% (active).

Turning to `CCCCNC(=O)C(C)N(CCN(C)C)C(=O)CCCN1C(=O)NC(c2ccc(Cl)cc2)C(C(=O)OCc2ccccc2)=C1C` (stereo unspecified), the inhibition was 6.33%. To `CCC(=O)Nc1nc2ccccc2n1Cc1ccccc1C` belongs 40.8% (active). With `N#C/C(=C\c1ccc(N2CCOCC2)o1)C(=O)N1CCOCC1` the figure was 9.56%; with `FC(F)(F)c1ccc(CN2C[C@@H]3C(c4ccccc4)C4(c5ccccc5)CC3(C4)[C@H]2c2ccccc2)cc1` (stereo partly specified), 28.9%; with `CCOc1ccc(NC(=O)CN(C)C(=O)Cn2c(=O)cnc3ccccc32)cc1OCC`, -8.6%. To `COC(=O)/C(C#N)=C/c1occc1C` belongs -13.8%; to `CC1CCCC(C)N1C(=O)CN1CCN(c2nc(-c3ccc(F)cc3)cs2)CC1` (stereo unspecified), 56.2% (active); to `Cc1cccc(C(=O)N2CCC(c3nc4ccccc4s3)CC2)c1`, 20.6%. As to `N#Cc1c(-c2ccccc2)nc(SCc2ccc([N+](=O)[O-])cc2)[nH]c1=O`, the inhibition is 16.7%. With `CCCCN(CCCC)CC(O)Cn1c2ccccc2c(=O)c2ccccc21` (stereo unspecified) the figure was 14.3%; with `Cc1nc(NC(=O)CCC(=O)O)sc1C(=O)N(C)C`, 3.6%; with `Cc1cc2c(c(=O)n1C)C(C(C)C)C(C#N)=C(N)O2` (stereo unspecified), -3.2%. For `Cc1cccc(NS(=O)(=O)c2cccc(C(=O)NNC(=O)c3ccccc3O)c2)c1`, the inhibition is 21.6%. With `COc1ccc(C(=O)NC(=S)NNC(=O)c2c(-c3ccccc3)noc2C)cc1` the figure was 41.5% (active).

With `CNC(=O)C1CC(=O)N(Cc2ccc3c(c2)OCO3)C(=Nc2ccc(F)cc2)S1` (stereo unspecified), the inhibition is -3.7%. With `COc1ccc(N2CCN(C(=O)c3ccc4c(Cl)c5c(nc4c3)CCCC5)CC2)cc1` the figure was -0.417%; with `Cc1ccc(Oc2cnn(-c3ccccc3)c(=O)c2Br)cc1`, 42.1% (active); with `C[C@H](NC(=O)OC(C)(C)C)c1nnc(SCC(=O)Nc2ccc(Br)cc2)o1`, 20.6%. With `CC(=O)c1ccc(NC(=S)NC(=O)CC(C)C)cc1` the figure was 14.6%; with `CC(=O)c1ccc(Cc2ncc(C(F)(F)F)cc2Cl)s1`, 3.28%. With `Cc1cccc(Nc2ccccc2C(=O)NCc2ccco2)c1C`, the inhibition is 29.9%. With `C#CC(CCN1CCCCC1)(OC)c1ccccc1` (stereo unspecified) the figure was 7.91%; with `O=C1C(=O)N(CCN2CCOCC2)C(c2ccccn2)/C1=C(/O)c1ccc(Cl)cc1` (stereo unspecified), 13.6%; with `CN(C(=O)CC(NC(=O)c1ccccc1)(c1ccccc1)c1ccccc1)c1ccccc1`, 41.7% (active).

These data come from PubChem BioAssay AID463190 (Sanford-Burnham Center for Chemical Genomics, 2010).
